SMN2 splice up: increases expression of the SMN2 splice variant. HEK293 SMN2-luciferase splicing reporter, luminescence, 30-36 h. Potency, µM (titrated, usually from 46.1 µM), most hits filed as activators. hit rate 2.8% among 210,000. AID 1458; note: nearly all actives have a fitted effect of over 55% in size
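qHTS luciferase splicing reporter: luminescence rises when SMN2 exon 7 is included in transfected HEK293 cells. Compound exposure lasted 30-36 h at 37C, with 4.5 mM final sodium butyrate as control, followed by a ONE-Glo read.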
Rab9 prom act: Rab9 promoter activation; hit rate 2.8% among 320,000; Huh7 Rab9 promoter-luciferase reporter, luminescence, 24 h; Potency, µM (top dose mostly 9.22 µM), usual class: activators; AID 485297; note: nearly all actives have a fitted effect of over 60% in size
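Stable Rab9-luc Huh7, 1500 cells/well, 2 h settle; cmpd in DMSO, 24 h, 37 °C/5% CO2; luciferase reagent 10 min RT; luminescence.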
ELG1 genotoxic: induces genotoxicity in HEK293T cells with luciferase-tagged ELG1 | HEK293T ELG1-luciferase reporter, luminescence, 16 h | Potency, µM (doses to about 46 µM), actives largely listed as activators | hit rate 1.3% among 330,000 | AID 504466; note: nearly all actives have a fitted effect of over 60% in size
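HEK293T cells expressing luciferase-tagged ELG1 were exposed to compound or DMSO vehicle for 16 hr at 37 °C and 5% CO2. Luciferase activity was then measured with ONE-Glo after 30 min at room temperature.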
FLuc modulator: inhibits or activates purified firefly luciferase, miR-21 counter-screen | purified FLuc, Km substrates, luminescence inhibition | Potency, µM (series often up to 57.5 µM), hits mostly inhibitors | hit rate 6.9% among 360,000; note: nearly all actives have a fitted effect of over 55% in size
Target sequence (P08659 whole entry, looked up): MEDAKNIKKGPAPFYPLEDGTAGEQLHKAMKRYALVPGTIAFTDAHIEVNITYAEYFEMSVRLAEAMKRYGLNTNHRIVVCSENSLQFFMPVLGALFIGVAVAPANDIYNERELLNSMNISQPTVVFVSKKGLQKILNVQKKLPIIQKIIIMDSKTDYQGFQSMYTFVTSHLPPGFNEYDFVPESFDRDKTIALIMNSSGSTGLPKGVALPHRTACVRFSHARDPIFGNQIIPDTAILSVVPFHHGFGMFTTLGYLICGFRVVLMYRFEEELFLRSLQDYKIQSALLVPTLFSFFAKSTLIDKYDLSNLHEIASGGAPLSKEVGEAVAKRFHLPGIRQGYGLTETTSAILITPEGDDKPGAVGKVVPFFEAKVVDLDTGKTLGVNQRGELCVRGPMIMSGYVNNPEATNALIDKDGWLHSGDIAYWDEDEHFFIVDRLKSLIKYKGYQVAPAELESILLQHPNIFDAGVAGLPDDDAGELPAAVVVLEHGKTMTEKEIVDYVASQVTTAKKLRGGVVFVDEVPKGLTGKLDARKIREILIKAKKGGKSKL
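Biochemical qHTS of compounds, final roughly 60 µM downward over six points, against 10 nM purified firefly luciferase using Km concentrations of substrates (10 uM D-luciferin, 10 uM ATP) in Tris acetate pH 7.5 buffer; luminescence output.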
ELG1 DNA repair: inhibitors of ELG1-dependent DNA repair in HEK293T cells. HEK293T ELG1-luciferase reporter, luminescence, 16 h; DNA damage induced by 5-fluorouridine. hit rate 2.3% among 330,000. Potency, µM (top dose mostly 46.1 µM), usual class: inhibitors; note: nearly all actives have a fitted effect of over 55% in size
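Luminescence from the luciferase reporter, measured 30 min after ONE-Glo reagent at room temperature, was the read-out. Beforehand, 2,000 cells per well were exposed for 16 hr at 37 °C to 5-fluorouridine together with compound or vehicle.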
NPC1 prom act: activates the NPC1 promoter; Huh7 NPC1 promoter luciferase reporter, 24 h; Potency, µM (highest dose often 9.22 µM), hits mostly activators; hit rate 2.4% among 320,000; AID 485313; note: nearly all actives have a fitted effect of over 60% in size
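Quantitative HTS used a cell-based reporter: Huh7 cells stably bearing the NPC1 promoter upstream of luciferase were treated with compounds for 24 h, and promoter activation was read as luminescence.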
A number is an active result; n = inactive; u = inconclusive; x = not tested or not shown; [ ] = dose if it differs, or a comment. In the library only some 9.4% were active in any assay of this set; here they are far more common. Calls come from the whole dose curve; as a rule, active = well fitted curve in the direction sought with a large enough effect; inconclusive = small, poorly fitted or top-dose-only effect, or another doubt; inactive = no such curve, though single readings can be large; an effect the other way counts as inactive or inconclusive.

SMILES	SMN2 splice up	Rab9 prom act	ELG1 genotoxic	FLuc modulator	ELG1 DNA repair	NPC1 prom act
COc1ccc2c(c1)Cc1sc(NC(=O)c3ccc(Cl)cc3)nc1-2	n	x	x	n	x	x
C/C(=N\N=c1/sc2ccccc2n1C)c1ccccn1	u	u	u	17µM	u	u
CC(CCc1ccccc1)NC(=O)C1CCCN(c2nnc(-n3cccc3)s2)C1 (stereo not drawn)	n	n	n	n	u	n
CC(C)Oc1ccc(C(=O)Nc2ccc(N(C)C)cc2)cc1	x	n	4.11µM	3.38µM	u	n
CC(Cc1cccnc1)NC(=O)c1cc(COc2ccc(F)cc2F)on1 (stereo not drawn)	x	n	n	n	n	n
COc1ccc(/C=C/C(=O)c2nc3ccccc3n2CC(=O)c2ccc(OC)cc2)cc1	n	n	n	9.53µM	n	n
CCOc1ccccc1NC(=O)c1c(NCc2ccc(OC)c(OC)c2OC)sc2c1CCC(C)C2 (stereo not drawn)	x	x	x	n	x	x
CN1CCN(Cn2cc(/C=C/C(=O)c3ccccc3)c3ccccc32)CC1	n	2.8µM	u	2.4µM	u	u
COc1ccc(NC(=O)/C(C#N)=C\c2ccc(Br)o2)cc1	x	n	n	n	u	n
CCOC(=O)N/N=C/C=C/c1ccccc1	11.2µM	u	u	u	u	u
O=C(N/N=C/c1ccc(OCc2ccccc2)cc1)c1ccncc1	16µM	n	u	n	u	n
O=C(C1CCCN(S(=O)(=O)c2ccc(Br)s2)C1)N1CCN(c2ccccc2)CC1 (stereo not drawn)	n	n	n	n	14.6µM	n
COc1cccc(NC(=O)Nc2ccccc2Br)c1	x	u	n	12µM	u	n
CCCCCSc1nnc(-c2ccc(Br)cc2)o1	n	x	x	12µM	x	x
CN1CCN(CCCNC(=O)c2cnn(-c3ccccc3)c2-n2cccc2)CC1	n	x	x	n	x	x
Cc1[nH]c2ccccc2c1/C=N/NC(=O)c1cc(-c2cccs2)[nH]n1	n	n	n	15.1µM	u	n
COc1cccc(C(c2sc3nc(-c4ccco4)nn3c2O)N2CCOCC2)c1 (stereo not drawn)	x	x	x	n	x	x
c1ccc(-c2nc3c4ccccc4ccn3c2CN2CCCCC2)cc1	x	n	n	5.4µM	n	n
Cc1ccc(NC(=O)Nc2cnccn2)cc1C	x	u	n	21µM	u	n
COc1ccc(C(=O)/C=C/c2cc(OC)c(O)c(OC)c2)c(F)c1	x	n	n	19µM	8.2µM	n
O=C(NC1CC1)c1sc2cc(F)ccc2c1Cl	x	u	u	9.5µM	u	n
O=C(CCn1c2c(c3ccccc31)CCCC2)NNC(=O)c1ccccc1[N+](=O)[O-]	n	n	n	u	n	n
O=C1c2sc3nc4n(c(=O)c3c2CCC1Br)CCCCC4 (stereo not drawn)	n	u	u	19µM	u	n
COc1cc(/C=C2/NC(=O)N(c3cccc(Cl)c3)C2=O)ccc1O	x	n	n	n	n	n
Cn1cnc2c(=O)oc3ccc(S(=O)(=O)Nc4ccc(F)cc4)cc3c21	x	x	x	n	x	x
SMILES	SMN2 splice up	Rab9 prom act	ELG1 genotoxic	FLuc modulator	ELG1 DNA repair	NPC1 prom act
COc1cccc(C(=O)NCc2ccc(-c3nc4ccccc4s3)cc2)c1	u	u	20.6µM	2.69µM	u	n
CN1CCN(C(=O)C2=C[C@@H](c3ccc4c(c3)OCO4)C[C@@H](OCc3ccc(CO)cc3)O2)CC1	x	n	n	n	n	n
COc1ccc(-c2csc3nc(C)nc(N4CCN(c5ccc(C(C)=O)cc5)CC4)c23)cc1OC	n	n	n	n	13µM	n
COc1ccc(OCCSc2nc3ccccc3n2CCC(=O)O)cc1	x	n	n	n	n	n
COCCN(C(=S)Nc1ccc(C)cc1)C(C)c1ccco1 (stereo not drawn)	x	n	n	13µM	n	n
Oc1cccc2ccc(/C=C/c3ccccc3Br)nc12	x	u	u	3.38µM	u	3.55µM
CCN(CCn1cccn1)C(=O)c1cc(COc2ccccc2SC)on1	x	3.5µM	u	8.5µM	u	2µM
COC(=O)CNC(=O)C1CCN(C(=O)OCc2ccccc2)CC1	n	n	n	n	n	n
Cc1ccc(-c2nc3ccccc3n2C)o1	11µM	1.1µM	2.9µM	5.4µM	u	1.6µM
COc1ccc(NC(=O)N2CCc3c([nH]c4ccc(OC)cc34)C2c2ccc(OC)cc2)cc1 (stereo not drawn)	x	x	x	n	x	x
COc1ccc(C(=O)c2c(N)c(C(=O)Nc3cccc(OC)c3)c3ccccn23)cc1	n	x	x	n	x	x
O=C(CN1C(=O)C(c2ccc(F)cc2)=NC12CCCCCC2)Nc1ccc(F)c(Cl)c1	n	x	x	n	x	x
Cc1ccc(-c2nn(CC(=O)Nc3cccc(C(F)(F)F)c3)c(=O)c3ccccc23)cc1	n	x	x	n	x	x
Cc1ccc(NC(=O)CN2CCC(C(=O)c3ccc4c(c3)OCCO4)CC2)cc1	n	n	n	n	n	n
COc1ccc(NC(=O)c2nc3ccccc3s2)cc1	u	1.6µM	1.3µM	1.1µM	u	3.5µM
Cc1nc2ccccc2c(=O)n1-c1ccc(NC(=O)c2ccccc2[N+](=O)[O-])cc1	x	x	x	n	x	x
COc1ccc(-c2coc3cc(O)ccc3c2=O)cc1OC	n	u	u	19µM	u	u
CCCOc1cccc(C(=O)N(Cc2sccc2C)C2CCS(=O)(=O)C2)c1 (stereo not drawn)	n	x	x	n	x	x
c1ccc(COc2ccc(OCCCCN3CCCC3)cc2)cc1	x	2.51µM	u	12µM	u	2.24µM
COc1ccc(NC(=O)Cn2c(=O)n(CCCC(=O)NCCc3ccc(C)cc3)c(=O)c3ccccc32)cc1Cl	n	x	x	n	x	x
O=C(N/N=C/c1ccccc1)c1ccc2c(c1)OCO2	x	0.4µM	u	u	u	0.56µM
Cc1nccc(-c2sc(-c3cccs3)nc2C)n1	x	u	u	15µM	u	n
COc1ccc(NC(=O)c2ccccn2)cc1	1.6µM	u	u	2.7µM	u	0.5µM
CCOC(=O)C(=NC1CCS(=O)(=O)C1)NNc1ccccc1Cl (stereo not drawn)	x	n	n	17µM	n	n
O=C(Nc1ccccc1F)c1cccc(C(=O)Nc2ccccc2F)c1	x	u	n	u	n	n
SMILES	SMN2 splice up	Rab9 prom act	ELG1 genotoxic	FLuc modulator	ELG1 DNA repair	NPC1 prom act
CC(=O)Nc1ccc(Nc2nnc(-c3ccc(C)c(S(=O)(=O)NCCO)c3)c3ccccc23)cc1	x	n	n	u	n	n
COc1ccc(CNC(=O)Cn2c(SCC(=O)Nc3ccc(C)c(C)c3)nc3ccccc32)cc1	x	x	x	n	x	x
CC(=O)Nc1ccc(S(=O)(=O)N2CCN=C2c2ccccc2)cc1	x	n	n	n	8.2µM	n
O=C(CCC(=O)c1cccs1)c1cccs1	x	0.63µM	16µM	4.8µM	u	1.3µM
CC(C)NC(=O)/C(C#N)=C/c1ccc2c(c1)OCCO2	n	n	n	9.5µM	u	n
CC(C)C(=O)Nc1ccc(Nc2ccccc2)cc1	n	n	n	19µM	n	n
Cc1ccc(NCc2ccc(C)s2)cc1	x	n	n	21µM	n	n

Source: PubChem
